From PubChem
esBAF inh: blocks esBAF chromatin remodeling in mouse ES cells; Bmi1-luciferase knock-in reporter, 24 h; 100% = twice the neutral-well signal; reporter increase, % at 12.5 µM; 350,000 tested, 2% active; AID 602393; in the data active = activation above about 40%; inconclusive = no clear call, values can overlap the other calls;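 also: 0% = median of the plate's neutral control wells and 100% = double that signal; a rise in the Bmi1 reporter signal indicates esBAF inhibition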
MLL AF4-AF9 inh: MLL-AF4/AF9 protein interaction inhibition | inhibition, % at 10 µM | AlphaScreen, biotin-AF4 peptide binding to FLAG-AF9 | AID 651704 | P42568 | 350,000 tested, 0.47% active;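 active = every replicate reaching a set inhibition limit, whatever the replicate mean, cut at about 25% in these data; inconclusive = mean inhibition reaches that limit but some replicates miss it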;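 also: 0% = plate neutral control median and 100% = total signal loss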
Wnt bcat act: activates Wnt/beta-catenin signaling in a reporter cell assay. activation, % at 9.35 µM. activator, plate reader. 300,000 tested, 1.2% active; in the data active = activation above about 30%, passing the limit was not always enough; inconclusive = no clear call, values can overlap the other calls;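 also: 0% = neutral control wells and 100% = positive control wells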
MITF TRPM1 HTS: increases MITF-driven TRPM1 promoter luciferase signal. SK-MEL-5 TRPM1-promoter luciferase, 24 h; % of positive control, neutral wells = 0. 300,000 tested, 0.75% active. activation, % at 12.5 µM;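 active = mean activation of at least 80% with every replicate also reaching 80%; inconclusive = mean reaches 80% but some replicate falls short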;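 also: 0% = neutral control wells and 100% = parthenolide positive control wells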
rRNA inh HTS: selective bacterial rRNA inhibition in E. coli; E. coli WT GFP vs humanized-ribosome RFP mutants, fluorescence, 24 h; hits give low values; DMSO median 0, no signal -100; GFP signal change (wild-type ribosome), % (no concentration beside the values); 350,000 tested, 1.6% active;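 active = significant combined selectivity score with lowered wild-type GFP, culture density cut under 30%, mutant RFP and density less affected; inactive = any of these conditions unmet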
Starred values were filed as active, the others as inactive; ? = inconclusive; · = no result shown. Hits are enriched below; roughly 3.7% of the tested compounds scored in any of these assays.

SMILES	esBAF inh	MLL AF4-AF9 inh	Wnt bcat act	MITF TRPM1 HTS	rRNA inh HTS
CCOP(=O)(NC(c1ccccc1)c1nc2ccccc2[nH]c1=O)OCC (stereo not given)	4	-1	1	4	16
Cc1ccc2c(CN3CC(C)CC(C)C3)cc(=O)oc2c1C (stereo not given)	15	2	-1	·	-5
CC(=O)Nc1ccc(C(=O)CSc2nnc(-c3ccccc3F)n2CCc2ccccc2)cc1	·	12	-4	-2	-35*
CN(CC(=O)Nc1ccccc1Cl)C(=O)c1cccc(S(=O)(=O)N2CCN(c3ccccc3)CC2)c1	-14	8	-6	-28	-6
O=C(CSc1nnc(COc2ccccc2)o1)Nc1nccs1	8	-1	-5	0	-9
Fc1ccccc1-c1nc(-c2ccccc2)no1	-4	·	46*	-3	·
C[C@@H](C(=O)NC1CCN(Cc2ccccc2)CC1)N1C(=O)N2CCc3c([nH]c4ccccc34)[C@@]2(C)C1=O	16	15	-2	·	·
Cn1cnc(S(=O)(=O)N2CCN(c3ccccc3)CC2)c1	6	-4	-2	-5	6
COc1cc(/C=C/C(=O)c2ccc(Cl)s2)cc(OC)c1O	10	·	·	-24	·
C=CCOc1ccc(/C=C/C(C)=N\O)cc1	34	·	38*	·	·
CN1c2ccc(Br)cc2[C@H]2[C@H](CCN2C(=O)Nc2cccc(F)c2)[C@@H]1CO	-9	·	·	·	-8
COc1ccc(NS(=O)(=O)c2ccc(N/N=C(\C)c3ccncc3)c([N+](=O)[O-])c2)cc1	·	2	-2	-19	-23*
c1ccc(CSc2nnc(NC3=NCCCCC3)s2)cc1	41*	·	·	·	·
C[C@H]1CN([C@@H](C)CO)C(=O)c2cccc(NC(=O)c3cnccn3)c2O[C@@H]1CN(C)Cc1ccc(C(=O)O)cc1	2	-2	·	·	-2
CCC(=O)Nc1ccc(C(=O)CSc2nnc(-c3ccccc3F)n2C2CC2)cc1	·	3	-2	-7	·
CCOc1ccccc1OCCCC(=O)N1CCN(S(=O)(=O)c2cc(F)ccc2F)CC1	-8	-2	4	-1	-20*
O=C(Nc1ccc(OC(F)(F)F)cc1)N1CCN(c2ccnc3cc(Cl)ccc23)CC1	1	-2	-4	·	-29*
CCOC(=O)c1c(C)[nH]c2cc(Br)c(O)cc12	54*	·	48*	·	·
O=C(Nc1ccccc1)OCCOc1ccccc1	52*	·	·	52	·
Cc1cc(C)c2c(N)c(C(=O)NNC(=O)c3ccccc3)sc2n1	66*	-3	7	37	5
Cc1nc(SCc2ccccc2)nc2c1CCC2	100*	0	16	93*	-38
O=C(COC(=O)COc1ccccc1Cl)Nc1ccccc1OC(F)F	-1	·	0	·	·
CC(C)(C)NC(=O)CSc1nc(-c2ccc(F)cc2)cs1	·	-8	38*	71	-4
N/C(=N\OC(=O)Cc1cccs1)c1cccc([N+](=O)[O-])c1	34	·	5	20	·
O=C(Nc1cccnc1)c1ccc(F)cc1	2	·	-1	19	·
SMILES	esBAF inh	MLL AF4-AF9 inh	Wnt bcat act	MITF TRPM1 HTS	rRNA inh HTS
Cc1cc2c(Nc3ccc(O)cc3)ncnc2s1	4	-6	1	·	2
COc1cccc(C(=O)Nc2ccc(NC(=O)c3ccco3)nc2)c1	59*	·	·	93*	·
COC(=O)C(Cc1ccc(OC(=O)c2ccc(C(F)(F)F)cc2)cc1)N1Cc2ccccc2C1=O (stereo not given)	46*	·	4	·	·
COc1cc(SC)ccc1C(=O)Nc1nccs1	-22	0	9	11	-25*
O=C(Nc1ccc(S(=O)(=O)N2CCOCC2)cc1)c1cc(-c2cc(Cl)ccc2O)n[nH]1	3	0	2	-12	-38*
O=C(c1ccccc1)c1nnc(-c2ccncc2)o1	3	·	·	3	·
COc1cccc2cc(CC(=O)c3cc(C)ccc3C)c(=O)oc12	?	1	4	·	-8
Cc1ccc2c(Cl)cc(Cl)c(OCC(=O)N3CCOCC3)c2n1	0	-1	-2	-6	1
C=CCSc1n[nH]c(-c2ccc(OC)cc2)n1	54*	·	·	101*	·
CC(=O)Nc1ccc2nc(-c3ccc(Br)o3)[nH]c2c1	·	·	-1	66	·
c1ccc2c(c1)COc1c3cc4c(cc3nn1-2)OCO4	25	8	0	·	-16
FC(F)(F)c1cnc(N2CCN(C(=S)NCc3ccccc3)CC2)c(Cl)c1	·	0	2	-6	-9
Cc1ccccc1Nc1nc(N)nc(COC(=O)c2cccn2C)n1	48*	·	66*	·	·
C(=N\N1CCN(Cc2cccc3ccccc23)CC1)/c1cccnc1	·	?	0	-4	-30*
NC(=O)C1Cc2ccccc2CN1S(=O)(=O)c1ccc(Cl)s1 (stereo not given)	-3	0	-1	-1	4
